# The list is not random: actives were taken first. Their share in the collection is about 2.3%.
# C diff growth: C. difficile growth inhibitors, primary screen, HTS; Clostridium difficile clinical isolate growth, OD600, 24 h; stronger effect = lower value; growth activity, negative = inhibition, % at 16 µg/mL (by protocol); actives 0.25% (n = 86,000); AID 1259249, 2017;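 active = mean growth activity at or below -80% and every replicate also at or below -80%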;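 note: 0% = DMSO wells and -100% = levofloxacin 16 µg/mL wells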
# Pf Dd2 inh: P. falciparum Dd2 growth inhibitors, primary screen, SYBR Green fluorescence, single dose replicates; AID 1159554, 2015; activity change, % at 10 µM; 72 h; stronger effect = lower value; actives 2.3% (n = 94,000); in the data active = activity change below about -80%
# * marks the source's active call; other numbers are inactive results; . = not tested or not shown.
SMILES,C diff growth,Pf Dd2 inh
O=C(C[C@@H]1CC[C@@H]2[C@H](COC[C@H](O)CN2Cc2cc(F)cc(F)c2)O1)NC1CCCC1,-1.6,-5.5
C[C@@H]1CN([C@H](C)CO)C(=O)Cc2cc(NC(=O)Nc3ccc(F)cc3)ccc2O[C@@H]1CN(C)S(=O)(=O)c1cn(C)cn1,.,-1.9
Cc1noc(C)c1NC(=O)Nc1ccc2c(c1)CC(=O)N([C@H](C)CO)C[C@@H](C)[C@H](CN(C)C(=O)Nc1c(C)noc1C)O2,-8.3,29.9
COc1ccccc1NC(=O)N[C@H]1CC[C@H](CCNC(=O)Cc2ccccn2)O[C@H]1CO,1.0,-4.5
CCCNC(=O)Nc1ccc2c(c1)C(=O)N(C)C[C@@H](OC)[C@H](C)CN(C(=O)C1CCOCC1)[C@@H](C)CO2,.,-87.4*
COc1ccccc1-c1ccc2c(c1)O[C@H](CN(C)S(=O)(=O)c1ccc(C)cc1)[C@H](C)CN([C@H](C)CO)S2(=O)=O,19.0,-38.9
COc1ccc(S(=O)(=O)Nc2ccc3c(c2)C(=O)N([C@@H](C)CO)C[C@H](C)[C@@H](CN(C)S(=O)(=O)c2ccc(C)cc2)OCCCC[C@H](C)O3)cc1,.,-82.8*
COc1cc(CN2CC3(CN(C(=O)c4ccc5c(c4)OCO5)C3)c3c(n(C)c4cc(OC)ccc34)[C@@H]2CO)cc(OC)c1,4.9,-70.8
COc1ccc(S(=O)(=O)N(C)C[C@@H]2Oc3cc(-c4ccccc4OC)ccc3S(=O)(=O)N([C@H](C)CO)C[C@H]2C)cc1,1.5,-87.3*
N#C[C@@H]1[C@@H](c2ccc(C#CC3CCCC3)cc2)[C@H](CO)N1S(=O)(=O)c1ccccc1,-19.2,-28.9
C/C=C/c1ccc([C@H]2[C@@H](CO)N(C(=O)NC3CCCC3)[C@H]2C#N)cc1,-0.5,18.4
COc1ccc(CN(C)C[C@H]2OCc3cn(nn3)CCCC(=O)N([C@H](C)CO)C[C@@H]2C)cc1,1.5,21.6
C[C@@H]1CN([C@@H](C)CO)C(=O)c2cccc(NC(=O)c3nc4ccccc4s3)c2O[C@@H]1CN(C)Cc1ccc(C(=O)O)cc1,-4.1,-22.8
C[C@@H]1CCCCO[C@H](CN(C)S(=O)(=O)c2ccccc2)[C@H](C)CN([C@H](C)CO)C(=O)c2cc(NC(=O)Nc3ccccc3)ccc2O1,.,-84.8*
COc1ccc(CN(C)C[C@@H]2OCc3cn(nn3)CCCC(=O)N([C@H](C)CO)C[C@H]2C)cc1,2.8,-81.0*
C[C@@H]1CN([C@@H](C)CO)C(=O)c2cc(NC(=O)Nc3ccc4c(c3)OCO4)ccc2O[C@@H](C)CCCCO[C@@H]1CN(C)CC1CCCCC1,2.2,-79.3
COc1ccc(S(=O)(=O)Nc2cccc3c2O[C@@H](CN(C)Cc2ccc(C(=O)Nc4ccccc4N)cc2)[C@@H](C)CN([C@H](C)CO)C3=O)cc1,5.1,-75.7
O=C(NC[C@H]1[C@H](c2ccccc2)[C@@H](CO)N1C(=O)C1CCC1)NC1CCCC1,4.9,20.0
COc1ccc2c3c(n(C)c2c1)[C@@H](CO)N(Cc1ccc2c(c1)OCO2)CC31CN(C(=O)c2ccc3c(c2)OCO3)C1,18.8,-85.0*
C/C=C/c1ccc([C@H]2[C@@H](C#N)N(C(=O)NC3CCCC3)[C@@H]2CO)cc1,0.4,-83.7*
C[C@@H]1CN([C@@H](C)CO)C(=O)c2cccc(NS(=O)(=O)c3ccccc3)c2O[C@H]1CN(C)Cc1ccc(Oc2ccccc2)cc1,-3.9,-83.2*
COc1cccc(CN2CC3(CN(Cc4ccccn4)C3)c3c([nH]c4cc(OC)ccc34)[C@H]2CO)c1,12.7,-86.9*
COCC(=O)N1CCC2(CC1)CN(Cc1ccc3c(c1)OCO3)[C@@H](CO)c1c2c2ccc(OC)cc2n1C,48.0,-70.7
C[C@@H]1CN([C@@H](C)CO)C(=O)c2cc(NC(=O)Cc3ccccc3)ccc2O[C@@H]1CN(C)Cc1ccc(C(=O)Nc2ccccc2N)cc1,3.1,-85.9*
CC(C)NC(=O)N1[C@H](C#N)[C@@H](c2ccccc2-c2ccc(F)cc2)[C@@H]1CO,0.7,-38.0
SMILES,C diff growth,Pf Dd2 inh
CN(C)C(=O)C[C@H]1C=C[C@H](NS(=O)(=O)c2ccccc2)[C@H](CO)O1,.,28.6
C[C@H]1CN([C@@H](C)CO)C(=O)Cc2cc(NC(=O)NC3CCCCC3)ccc2O[C@H]1CN(C)C(=O)Nc1cccc2ccccc12,-16.9,-9.3
Cc1ccc(S(=O)(=O)Nc2ccc3c(c2)C(=O)N([C@@H](C)CO)C[C@H](C)[C@@H](CN(C)S(=O)(=O)c2c(C)noc2C)OCCCC[C@H](C)O3)cc1,9.0,-45.0
C[C@@H]1CCCCO[C@H](CN(C)C(=O)Nc2ccc3c(c2)OCO3)[C@H](C)CN([C@H](C)CO)C(=O)c2cc(NC(=O)Cc3ccccc3)ccc2O1,0.8,-82.2*
C[C@H]1CCCCO[C@@H](CN(C)Cc2ccc(C(F)(F)F)cc2)[C@@H](C)CN([C@@H](C)CO)C(=O)c2cc(NC(=O)CCC(F)(F)F)ccc2O1,-0.5,-44.6
COc1cc2c(cc1OC)CN(C(=O)[C@H]1[C@@H]3C(=O)O[C@@H](c4ccccc4)[C@@H](c4ccccc4)N3[C@@H](c3ccccc3OCCO)[C@]13C(=O)Nc1ccc(C#CC4(O)CCCCCC4)cc13)CC2,4.9,.
Cc1ccc(-c2ccc3c(c2)O[C@H](CN(C)Cc2cccnc2)[C@@H](C)CN([C@@H](C)CO)S3(=O)=O)cc1,-2.5,-83.2*
Cc1cc(C(=O)Nc2cccc3c2O[C@H](CN(C)C(=O)Nc2c(C)noc2C)[C@@H](C)CN([C@H](C)CO)C3=O)n(C)n1,.,48.5
COc1ccc(NC(=O)N(C)C[C@@H]2Oc3ccc(NC(=O)Nc4ccc(F)cc4)cc3CC(=O)N([C@@H](C)CO)C[C@@H]2C)cc1,1.1,-3.4
C[C@H](CO)N1C[C@H](C)[C@H](CN(C)Cc2ccc(C(=O)Nc3ccccc3N)cc2)Oc2ccc(NS(=O)(=O)c3ccc(F)cc3)cc2CC1=O,63.8,-81.9*
C[C@H](CO)N1C[C@H](C)[C@@H](CN(C)S(=O)(=O)c2cn(C)cn2)Oc2c(cccc2N(C)C)C1=O,4.0,-22.9
CCC(=O)N1C[C@@H](C)[C@H](OC)CN(C)C(=O)c2cc(NC(=O)COC)ccc2OC[C@H]1C,.,41.5
C[C@H](CO)N1C[C@H](C)[C@H](CN(C)Cc2ccc(C(F)(F)F)cc2)OCCCC[C@H](C)Oc2ccc(NC(=O)CCCN(C)C)cc2C1=O,11.8,-86.2*
COc1ccc(S(=O)(=O)Nc2ccc3c(c2)CC(=O)N([C@H](C)CO)C[C@H](C)[C@H](CN(C)Cc2ccc(C(=O)Nc4ccccc4N)cc2)O3)cc1,-3.6,-81.2*
O=C(C[C@@H]1CC[C@H](NC(=O)c2ccccn2)[C@H](CO)O1)NCc1cccc(F)c1,-0.5,7.1
COc1cccc(S(=O)(=O)N[C@H]2CC[C@H](CC(=O)NCc3ccc(Cl)cc3)O[C@@H]2CO)c1,-0.3,-15.8
COc1ccccc1-c1ccc2c(c1)O[C@@H](CN(C)S(=O)(=O)c1ccccc1)[C@H](C)CN([C@H](C)CO)S2(=O)=O,7.5,-82.3*
Cc1noc(C)c1NC(=O)Nc1ccc2c(c1)C(=O)N([C@@H](C)CO)C[C@@H](C)[C@@H](CN(C)S(=O)(=O)c1ccc(F)cc1)OCCCC[C@H](C)O2,3.4,-23.3
Cc1ccc(S(=O)(=O)N[C@@H]2C=C[C@H](CC(=O)O)O[C@H]2CO)cc1,4.5,3.2
COc1ccc(S(=O)(=O)NC[C@@H]2CC[C@H]3[C@H](CN3Cc3cc(F)ccc3F)O2)cc1,13.5,-13.6
CO[C@H]1CN(C)C(=O)c2cc(NC(=O)Nc3ccc(Cl)c(Cl)c3)ccc2OC[C@H](C)NC[C@H]1C,-98.9*,-84.3*
O=C(Nc1ccc(C(F)(F)F)cc1)N1[C@@H]2CNC[C@H]1C2c1ccc(-c2ccc(F)cc2)cc1 (stereo partly drawn),-98.9*,24.6
COc1ccccc1NC(=O)N[C@@H]1CC[C@H](CC(=O)N2CCC(Cc3ccccc3)CC2)O[C@@H]1CO,-5.8,-12.5
COc1ccc(S(=O)(=O)N[C@H]2CC[C@@H](CCn3cc(-c4ccccc4F)nn3)O[C@@H]2CO)cc1,-3.3,-42.7

# Screening data as filed in PubChem.
